For 40 sequences, binding signal results are on record in publication PMC11006913.

For the first assay, the target named is MSX2 (Homo sapiens, UniProt P35548 130-214, R199I). As to the kind of experiment: PBM; 200 nM protein, PBS. Conditions: dsDNA, one strand shown.
MSX2 (Homo sapiens, UniProt P35548 130-214, R199I), sequence (P35548 130-214 R199I): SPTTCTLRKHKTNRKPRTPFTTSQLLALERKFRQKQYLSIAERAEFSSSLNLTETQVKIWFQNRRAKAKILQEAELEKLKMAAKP
Take ATAATCAC: the binding signal was 11.1 upbm affinity estimate (log intensity, higher = more binding, comparable within an allelic series).
Take CAGGGCCA: the binding signal was 9.52 upbm affinity estimate (log intensity, higher = more binding, comparable within an allelic series).
As to GATAATCA, the binding signal is 10.9 upbm affinity estimate (log intensity, higher = more binding, comparable within an allelic series).
As to CATACTAA, the binding signal was 10.4 upbm affinity estimate (log intensity, higher = more binding, comparable within an allelic series).
Turning to CCACTGGC, the binding signal is 9.65 upbm affinity estimate (log intensity, higher = more binding, comparable within an allelic series).
On the same count and under the same terms, for CGGCGGCA the value was 9.49 upbm affinity estimate (log intensity, higher = more binding, comparable within an allelic series); for GAGGTGGC, 9.4 upbm affinity estimate (log intensity, higher = more binding, comparable within an allelic series); for GCTCCAGC, 9.46 upbm affinity estimate (log intensity, higher = more binding, comparable within an allelic series).
Same read-out and setting: for ATTAAGAA the value was 11.3 upbm affinity estimate (log intensity, higher = more binding, comparable within an allelic series); for CATTTTGA, 10.3 upbm affinity estimate (log intensity, higher = more binding, comparable within an allelic series); for AGGGGGAG, 9.43 upbm affinity estimate (log intensity, higher = more binding, comparable within an allelic series).
CAATCAAA: the binding signal is 10.9 upbm affinity estimate (log intensity, higher = more binding, comparable within an allelic series).
AGCGCCGG: the binding signal is 9.57 upbm affinity estimate (log intensity, higher = more binding, comparable within an allelic series).
As for GACCTCCC, the binding signal was 9.42 upbm affinity estimate (log intensity, higher = more binding, comparable within an allelic series).
Still for that read-out and setting: for TCCGCGGA the value was 9.48 upbm affinity estimate (log intensity, higher = more binding, comparable within an allelic series).
With CTAATCAA, the binding signal is 11 upbm affinity estimate (log intensity, higher = more binding, comparable within an allelic series).
For GTAATCAA, the binding signal is 11.1 upbm affinity estimate (log intensity, higher = more binding, comparable within an allelic series).
AATTACTG: the binding signal is 12.1 upbm affinity estimate (log intensity, higher = more binding, comparable within an allelic series).
AGCGGGGC: the binding signal was 9.48 upbm affinity estimate (log intensity, higher = more binding, comparable within an allelic series).
Turning to AGCGGCCT, the binding signal is 9.45 upbm affinity estimate (log intensity, higher = more binding, comparable within an allelic series).
Take CCTACGGC: the binding signal is 9.61 upbm affinity estimate (log intensity, higher = more binding, comparable within an allelic series).
In the case of AGGCGTGA, the binding signal is 9.57 upbm affinity estimate (log intensity, higher = more binding, comparable within an allelic series).
For the sequence GAGGAAGC, the binding signal is 9.59 upbm affinity estimate (log intensity, higher = more binding, comparable within an allelic series).
On to CCCTAGCG, for which the binding signal was 9.48 upbm affinity estimate (log intensity, higher = more binding, comparable within an allelic series).
For the sequence GGTAATCA, the binding signal is 11 upbm affinity estimate (log intensity, higher = more binding, comparable within an allelic series).
Regarding GCAATCAA, the binding signal was 10.9 upbm affinity estimate (log intensity, higher = more binding, comparable within an allelic series).
Still for that read-out and setting: for CGCTCAGC the value was 9.48 upbm affinity estimate (log intensity, higher = more binding, comparable within an allelic series).
Regarding GAAGCAGC, the binding signal is 9.64 upbm affinity estimate (log intensity, higher = more binding, comparable within an allelic series).
AGGGGCCG: the binding signal was 9.46 upbm affinity estimate (log intensity, higher = more binding, comparable within an allelic series).
As for TAATCAAA, the binding signal is 11.1 upbm affinity estimate (log intensity, higher = more binding, comparable within an allelic series).
ATGGAAAT: the binding signal was 10.4 upbm affinity estimate (log intensity, higher = more binding, comparable within an allelic series).
Still for that read-out and setting: for AGCCCACC the value was 9.45 upbm affinity estimate (log intensity, higher = more binding, comparable within an allelic series).
In the case of GGCCAGCA, the binding signal was 9.48 upbm affinity estimate (log intensity, higher = more binding, comparable within an allelic series).
Consider ATGATTAC, for which the binding signal was 10.9 upbm affinity estimate (log intensity, higher = more binding, comparable within an allelic series).
Take GATGATTA: the binding signal was 11.1 upbm affinity estimate (log intensity, higher = more binding, comparable within an allelic series).
Same read-out and setting: to AGCTATTA belongs 11.1 upbm affinity estimate (log intensity, higher = more binding, comparable within an allelic series); to CCTGTGCC, 9.49 upbm affinity estimate (log intensity, higher = more binding, comparable within an allelic series).
As for AAATATTT, the binding signal was 10.7 upbm affinity estimate (log intensity, higher = more binding, comparable within an allelic series).
In the case of CACCAGCC, the binding signal was 9.46 upbm affinity estimate (log intensity, higher = more binding, comparable within an allelic series).
For the sequence GAGCCGAC, the binding signal was 9.44 upbm affinity estimate (log intensity, higher = more binding, comparable within an allelic series).

The next assay deals with MSX2 (Homo sapiens, UniProt P35548 130-214). As to the kind of experiment: PBM; 200 nM protein, PBS. To be noted: dsDNA, one strand shown.
MSX2 (Homo sapiens, UniProt P35548 130-214), sequence (P35548 130-214): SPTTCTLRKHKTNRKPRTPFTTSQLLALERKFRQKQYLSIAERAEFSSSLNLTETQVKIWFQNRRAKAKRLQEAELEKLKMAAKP
CAGGGCCA: the binding signal was 9.57 upbm affinity estimate (log intensity, higher = more binding, comparable within an allelic series).
Regarding CATACTAA, the binding signal is 10.7 upbm affinity estimate (log intensity, higher = more binding, comparable within an allelic series).
On to CCACTGGC, for which the binding signal is 9.69 upbm affinity estimate (log intensity, higher = more binding, comparable within an allelic series).
As for CGGCGGCA, the binding signal was 9.38 upbm affinity estimate (log intensity, higher = more binding, comparable within an allelic series).
On to GAGGTGGC, for which the binding signal is 9.42 upbm affinity estimate (log intensity, higher = more binding, comparable within an allelic series).
Still for that read-out and setting: to GCTCCAGC belongs 9.45 upbm affinity estimate (log intensity, higher = more binding, comparable within an allelic series); to ATTAAGAA, 12 upbm affinity estimate (log intensity, higher = more binding, comparable within an allelic series); to CATTTTGA, 10.6 upbm affinity estimate (log intensity, higher = more binding, comparable within an allelic series).
The same measure, in the same setting: for AGGGGGAG the value was 9.52 upbm affinity estimate (log intensity, higher = more binding, comparable within an allelic series).
In the case of AGCGCCGG, the binding signal was 9.53 upbm affinity estimate (log intensity, higher = more binding, comparable within an allelic series).
The same measure, in the same setting: for GACCTCCC the value was 9.46 upbm affinity estimate (log intensity, higher = more binding, comparable within an allelic series).
TCCGCGGA: the binding signal was 9.54 upbm affinity estimate (log intensity, higher = more binding, comparable within an allelic series).
For AATTACTG, the binding signal is 13.3 upbm affinity estimate (log intensity, higher = more binding, comparable within an allelic series).
Turning to AGCGGGGC, the binding signal was 9.55 upbm affinity estimate (log intensity, higher = more binding, comparable within an allelic series).
Still for that read-out and setting: to AGCGGCCT belongs 9.32 upbm affinity estimate (log intensity, higher = more binding, comparable within an allelic series).
As to CCTACGGC, the binding signal is 9.61 upbm affinity estimate (log intensity, higher = more binding, comparable within an allelic series).
As for AGGCGTGA, the binding signal is 9.37 upbm affinity estimate (log intensity, higher = more binding, comparable within an allelic series).
For the sequence GAGGAAGC, the binding signal was 9.52 upbm affinity estimate (log intensity, higher = more binding, comparable within an allelic series).
